# VACV mCherry inh – inhibitors of vaccinia virus infection (mCherry reporter signal); Potency, µM (top dose mostly 36.5 µM), inactives show at the highest dose activity change, negative = inhibition, usual class: inhibitors; Vaccinia virus mCherry reporter infection, fluorescence; hit rate 0.63% among 310,000; calls by dose curve; tested in A549 cells; note: nearly all actives have a fitted effect of over 35% in size
# Vaccinia Venus – inhibitors of vaccinia virus (Venus reporter); Vaccinia virus Venus reporter expression, fluorescence; Potency, µM (series often up to 36.5 µM), for the others: at the top dose activity change, negative = inhibition, usual class: inhibitors; hit rate 0.46% among 330,000; AID 720580; calls by dose curve; tested in A549 cells; note: nearly all actives have a fitted effect of over 30% in size
# HCV inh – blocks hepatitis C virus; hit rate 3.4% among 340,000; Potency, µM (series often up to 41.8 µM), for the others: at the top dose activity change, negative = inhibition, most hits filed as inhibitors; Huh7.5.1 HCVcc-Cre infection, luciferase reporter, 44 h; active = well fitted inhibition curve with a large enough effect; inconclusive = small, poorly fitted or top-dose-only effect, or another doubt; inactive = no such curve, though single readings can be large or run the other way
#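 Infectious HCV cell culture screen: compound-treated cells (1,000/well, pre-plated 4 h) are infected with HCVcc-Cre at roughly 0.5 moi and grown 44 h. Infection is quantified by luciferase signal after 15 min substrate incubation at room temperature.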
# * hit, by the source's call; i = inactive; u = inconclusive; x = no result shown; [ ] = dose if it differs, or a comment. Sampled rows, rich in hits. Any-hit rate of the full collection: about 3.3%. % is set by controls: 0 for no effect and ±100 for the full control effect; potency is the fitted concentration of half-maximal effect.
SMILES,VACV mCherry inh,Vaccinia Venus,HCV inh
CC1(C)N=C(N)N=C(N)N1CCCCc1ccccc1,0.71µM*,1µM*,u
CCOc1ccccc1CNC(=O)CCC(=O)N1CCSc2ccccc21,-11%,-14%,x
COc1ccccc1NC(=O)Nc1nc(CC(=O)N2CCN(c3ccc(F)cc3)CC2)cs1,u,-28%,11µM*
Cc1ccc2c(c1C)NC(=O)CC2c1ccc(Cl)cc1Cl (stereo not drawn),-25%,-24%,x
Cc1ccccc1[C@]1(C)ON(c2ccccc2C(F)(F)F)C1=O,x,x,-7%
CCOc1cc(/C=C2\SC(=S)N(N3CCOCC3)C2=O)ccc1O,x,x,12%
Cc1ccccc1-c1nc(CN2CCC(C(=O)NCCCN3CCCC(C)C3)CC2)c(C)o1 (stereo not drawn),i,-21%,5µM*
Nc1nc(-c2ccccc2)c(N=Nc2ccccc2Cl)s1,-28%,u,11µM*
CN(CCCNC(=O)c1cc2c(Cl)nc3ccccc3c2s1)Cc1ccccc1,-1%,u,13µM*
CC(=O)c1ccc(NC(=O)c2ccc(C)c(S(=O)(=O)N3CCOCC3)c2)cc1,-14%,-15%,-18%
O=C(NCCCl)Nc1ccccc1OCCOc1ccccc1NC(=O)NCCCl,14µM*,u,u
CCn1nc(C)c(CN2CCC3(CCC(CNC(=O)c4ccccc4)O3)CC2)c1C (stereo not drawn),-6%,-6%,x
CCOCc1cc(CN2CCN(c3cccc(Cl)c3)CC2)c(O)c2ncccc12,u,-21%[7.34 µM],x
COC(=O)C1=C(C)N(Cc2ccccc2)C(=O)/C1=C\c1ccco1,u,3%,-19%
O=C(/C=C/c1ccccc1)c1ccc2c(c1)OCCCCO2,u,u,-2%
COC(=O)[C@]12OC[C@]34C([C@@H](O)[C@@H]1O)[C@]1(C)CC(=O)C(O)=C(C)[C@@H]1C[C@H]3OC(=O)[C@H](O)[C@@H]24 (stereo partly drawn),u,0.89µM*,u
CSc1ccc(NC(=O)N2CC=C(n3c(=O)[nH]c4ccccc43)CC2)cc1,-16%,-30%,10µM*
CCc1ccc(NC(=O)C2CCN(S(=O)(=O)c3c(C)noc3/C=C/c3cccs3)CC2)cc1,-16%,-18%,x
Cc1c(OCC(=O)NCCCN2CCOCC2)ccc2c1oc(=O)c1ccccc12,x,x,5%
CCCN(CCC)C(=O)CSc1nnc2cc(C)c3cc(C)cc(C)c3n12,-10%,-5%,x
CCN(CC)C(=O)C1CCCc2c1[nH]c1ccc(Cl)cc21 (stereo not drawn),9%,5%,u
C=CCn1c(SCCC)nc2ccccc2c1=O,-24%,7%,x
Cc1ccc(C)c(NC(=O)CSc2nc3c([nH]c4ccccc43)c(=O)n2-c2ccc(F)cc2)c1,-19%,-17%,x
Nc1nc(SCc2ccccc2[N+](=O)[O-])c2ncn(Cc3ccccc3)c2n1,u,-24%,11µM*
Cc1ccc(NC(=S)NC2CCN(Cc3ccccc3)CC2)cc1,-30%,-18%,u
SMILES,VACV mCherry inh,Vaccinia Venus,HCV inh
Cc1ccc2nc(N3CCN(c4ccccc4)CC3)c3nnnn3c2c1,-8%,1%,x
Cc1ccccc1NC(=O)COC(=O)c1cc(S(=O)(=O)N2CCOCC2)ccc1C,x,x,-21%
CC(C)(C)c1ccc(S(=O)(=O)/C=C/C#N)cc1,-15%,-22%,x
Oc1ccc(Cl)cc1-c1cc(-c2ccccc2)n[nH]1,u,u,10µM*
Cc1ccc(/C(O)=C2\C(=O)C(=O)N(CCCN3CCOCC3)C2c2ccccc2F)cc1 (stereo not drawn),i,-6%,x
COc1ccccc1C(=O)NNC(=O)CN(C)S(=O)(=O)c1ccc(Cl)cc1,i,-17%,x
Nc1nc2ccccc2n1Cc1ccc(Cl)c(Cl)c1,u,-30%,-21%
Cc1ccc(-c2cc(C(F)F)nc(NCc3cccs3)n2)cc1,-11%,-13%,u
O=C(NCCc1ccccc1Cl)c1cc(COc2ccc(F)cc2F)on1,x,x,11µM*
O=C(N/N=C/c1ccc(O)cc1O)/C(=C/c1ccccc1)CCO,11µM*,u,u
CCOC(=O)c1cc(CC)sc1NC(=O)Cc1ccsc1,-29%,-26%,5.6µM*
O=C(Nc1ccc(N2CCOCC2)cc1N1CCOCC1)c1ccc(Cl)cc1,-16%,-3%,u
O=C(Nc1cccc(Cl)c1)c1nc[nH]c1C(=O)Nc1ccccc1F,1%,u,x
C/C(=N\Nc1nc(C)cc(-c2ccccc2)n1)c1ccc(O)cc1,x,x,11µM*
Cc1cccc(NC(=O)N2CC(=O)Nc3sc4c(c3C2c2ccccc2)CCCC4)c1C (stereo not drawn),-4%,-14%,x
O=C(OCC(=O)N1CCN(C(=O)c2ccco2)CC1)c1cn(-c2ccccc2)nc1-c1ccccc1,x,u,2.8µM*
COc1ccc(OCc2nc3ccccc3[nH]2)cc1,-17%,-12%,u
CCc1nc2ccc(C(=O)N3CCN(c4ccc([N+](=O)[O-])cc4)CC3)cc2nc1CC,x,x,13µM*
N#Cc1ccc(NC(=O)COC(=O)C2Cc3ccccc3CN2C(=O)c2ccccc2)cc1 (stereo not drawn),-5%,-3%,10µM*
COc1ccc(-c2oc3cc(OC)c(O)c(OC)c3c(=O)c2OC)cc1O,u,u,8.9µM*
Cc1ccc(-c2csc(N3CCN(CCCn4c(-c5ccncc5)nc5ccccc54)CC3)n2)cc1,10µM*,u,u
CCc1ccccc1NC(=O)NC(CC)Cn1nnc2ccccc2c1=O (stereo not drawn),0%,0%,x
Cc1ccc(Nc2ncc(C(=O)N3CCN(c4cccc(Cl)c4)CC3)c3ccccc23)cc1Cl,-15%,-12%,x
COc1cccc(-c2cc(C(=O)NCc3ccco3)no2)c1,x,x,-21%
COc1ccc(C(CNC(=O)c2cccc(S(=O)(=O)Nc3ccc(F)cc3)c2)N2CCCCC2)cc1 (stereo not drawn),x,x,5µM*
SMILES,VACV mCherry inh,Vaccinia Venus,HCV inh
COc1ccc(OC)c(CCNC(=O)C(C)n2nc(C)c3c(C)n(-c4ccc(C)cc4)nc3c2=O)c1 (stereo not drawn),-22%[7.34 µM],-28%[7.34 µM],2.8µM*
CC(C)CN(C(=O)COc1ccccc1C(=O)NCc1ccccc1)C1CCS(=O)(=O)C1 (stereo not drawn),-7%,-4%,x
COCC1CCN(C(=O)c2cc(COc3cccc4cnccc34)on2)CC1,-11%,-16%,7.1µM*
NC(Cc1ccc(C(F)(F)F)cc1)c1csc(Nc2ccccn2)n1 (stereo not drawn),11µM*,u,x
O=C(NCc1cccc(Cl)c1)c1ccc(CS(=O)Cc2ccccc2Cl)o1 (stereo not drawn),-8%,-11%,-23%
Cc1ccc(CNC(=O)c2cn(C3CCCCC3)c(=O)c3c2c2ccccc2n3C)o1,-23%,-13%,-1%
CN(C(=O)/C=C/c1ccc([N+](=O)[O-])s1)c1ccccc1,x,x,22µM*
N#Cc1ccc(CSc2nnc(-c3ccccn3)n2-c2ccccc2)cc1,x,-25%,-1%
CCOC(=O)c1sc2nccc(N(C)C)c2c1N=CNOC,-18%,-11%,u
COc1cccc(N2C(=O)C(CC(=O)Nc3cccc(F)c3)N(C(C)C)C2=O)c1 (stereo not drawn),-2%,-5%,x
COc1ccc(CNC(=O)C(C)Sc2nc(-c3ccccc3)cc(C(F)(F)F)n2)cc1 (stereo not drawn),0%,-9%,x
Cc1cc(OCCn2ccnc2)cc(C(C)C)c1,-14%,-12%,u
CCN1C(=O)[C@H]2[C@@H](c3ccc(-c4ccc(C(C)=O)cc4)cc3)N[C@@](C)(C(=O)OC)[C@H]2C1=O,-13%,-11%,4%
O=C(/C=C/c1ccccc1Cl)Nc1ccccc1,i,-21%,u
CCOC(=O)c1oc2ccc(Br)cc2c1NC(=O)CN1CCN(C)CC1,x,-6%,10µM*
CC(O)COCC1OC2OC3C(COCC(C)O)OC(OC4C(COCC(C)O)OC(OC5C(COCC(C)O)OC(OC6C(COCC(C)O)OC(OC7C(COCC(C)O)OC(OC8C(COCC(C)O)OC(OC1C(OCC(C)O)C2OCC(C)O)C(OCC(C)O)C8OCC(C)O)C(OCC(C)O)C7OCC(C)O)C(OCC(C)O)C6OCC(C)O)C(OCC(C)O)C5OCC(C)O)C(OCC(C)O)C4OCC(C)O)C(OCC(C)O)C3OCC(C)O (stereo not drawn),-13%,-15%,x
COc1cc(NC(=O)c2ccc(F)cc2)c(OC)cc1NC(=O)CN1CCOCC1,-9%,-18%,u
CCOc1cc(CNCc2ccc(C(=O)O)cc2)ccc1OC,-19%,-10%,13%
COc1ccc2cc(CO)c(Cl)nc2c1,x,x,-4%

# Source: PubChem BioAssay
